IDE exosite inh – exo-site inhibitors of human IDE, primary screen, biochemical, fluorescence anisotropy, probe displacement. purified IDE, FL-6b probe fluorescence polarization; active compounds read low. hit rate 6.3% among 17,000. AID 1259349, 2017. Insulin-degrading enzyme (Homo sapiens), P14735. z-score at 20 µM;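 active = z-score of -3 or lower, meaning strong loss of probe binding signal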;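 also: His-tagged human IDE residues 42-1019 made in E. coli with 30 nM FL-6b probe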
* = called active by the depositor. This excerpt belongs to a sample that is enriched for hits.

SMILES | IDE exosite inh
COc1ccc(C(=O)Nc2ccc3c(c2)C(=O)N(C)[C@H]2CC[C@H](CC(=O)NCC4CC4)O[C@@H]2CO3)cc1 | -0.44
OC[C@H]1[C@@H](c2ccc(/C=C/c3ccccc3)cc2)[C@H]2CN(Cc3ccncc3)CCCCN21 | -5.7*
O=C(NCc1ccccc1)[C@H]1[C@H](CO)[C@H]2Cn3c(cccc3=O)[C@@H]1N2C(=O)Cc1ccccn1 | -0.64
N#C[C@@H]1[C@@H](c2ccccc2)[C@H](CO)N1C(=O)Nc1cccc(F)c1 | 0.4
Cc1cccc(-c2ccc([C@@H]3[C@H](CO)N4CCCCN(S(=O)(=O)c5ccccc5C)C[C@@H]34)cc2)c1 | -11*
COCC(=O)N1CCCCN2[C@H](CO)[C@H](c3ccc(C#Cc4cccnc4)cc3)[C@H]2C1 | 2.6
COc1ccccc1-c1ccc([C@H]2[C@@H](C#N)N(C(=O)C3CC3)[C@H]2CO)cc1 | -5.3*
COc1ccc(-c2ccc([C@@H]3[C@@H](C#N)N[C@@H]3CO)cc2)cc1 | 3.5
Cc1ccccc1S(=O)(=O)N1CCCCN2[C@H](CO)[C@@H](c3ccc(-c4cccc(F)c4)cc3)[C@H]2C1 | 4.1
COCC(=O)N1CC(=O)N2[C@H](CO)[C@H](c3ccc(C#Cc4cccc(OC)c4)cc3)[C@@H]2C1 | -2.3
CN(C)C(=O)c1cccc(-c2ccc([C@H]3[C@H](CO)N4C(=O)CN(C(=O)C5CCC5)C[C@@H]34)cc2)c1 | 0.83
Cc1cccc(-c2ccc([C@H]3[C@@H](CO)N4CCCCN(S(=O)(=O)c5ccccc5C)C[C@@H]34)cc2)c1 | 3.6
COc1ccc(C#Cc2ccc([C@H]3[C@@H](CO)N4C(=O)CN(C(C)=O)C[C@H]34)cc2)cc1 | 1.7
O=C(c1cccnc1)N1CC(=O)N2[C@H](C1)[C@@H](c1ccc(-c3cccnc3)cc1)[C@@H]2CO | -1.9
O=C(CC1CC1)N1CC(=O)N2[C@H](CO)[C@@H](c3ccc(/C=C/c4ccccc4)cc3)[C@@H]2C1 | -1.2
C/C=C/c1ccc([C@H]2[C@H](CO)N[C@H]2CN(C(=O)C2CCC2)C(C)C)cc1 | 5.9
Cc1ccc(S(=O)(=O)N2C[C@@H]3N[C@H](C2)C3c2ccc(-c3ccc(C(=O)N(C)C)cc3)cc2)cc1 (stereo not given in full) | 1.1
O=C1CN(S(=O)(=O)Cc2ccccc2)C[C@@H]2[C@@H](c3ccc(C#CC4CC4)cc3)[C@H](CO)N12 | -0.86
O=C(c1ccncc1)N1CC(=O)N2[C@H](CO)[C@H](c3ccc(/C=C/c4ccccc4)cc3)[C@@H]2C1 | -9.5*
O=C(NC1CCCC1)N1CC(=O)N2[C@H](CO)[C@H](c3ccc(-c4ccccc4)cc3)[C@@H]2C1 | -5.7*
O=C(NC1CCCC1)N1CC(=O)N2[C@@H](CO)[C@H](c3ccc(-c4ccc(F)cc4)cc3)[C@@H]2C1 | -0.029
COCC(=O)N1CCCCN2[C@H](CO)[C@@H](c3ccc(C#Cc4ccccc4)cc3)[C@H]2C1 | -7.1*
CCCNC(=O)N1CC2(C1)[C@@H](c1ccccc1)[C@@H](CO)N2CC1CCOCC1 | -0.21
CC(C)NC(=O)N1CCCCN2[C@H](CO)[C@@H](c3ccc(C#Cc4ccccc4)cc3)[C@H]2C1 | -9.2*
O=C(c1ccccc1F)N1CC(=O)N2[C@@H](CO)[C@@H](c3ccc(C#Cc4ccccc4)cc3)[C@@H]2C1 | -1.2
SMILES | IDE exosite inh
O=C(NCC1CCCCC1)[C@@H]1[C@@H](CO)[C@@H]2Cn3c(cccc3=O)[C@H]1N2C(=O)c1ccncc1 | 0.48
O=C(C1CCC1)N1CC(=O)N2[C@H](CO)[C@@H](c3ccc(C#Cc4cccc(F)c4)cc3)[C@@H]2C1 | -4.4*
C[C@H]1CN([C@@H](C)CO)C(=O)c2cc(/C=C/c3ccccc3)cnc2O[C@@H]1CN(C)S(=O)(=O)c1ccccc1F | -0.071
O=C(NC1CCCC1)N1CC(=O)N2[C@H](C1)[C@H](c1ccc(-c3ccc(F)cc3)cc1)[C@@H]2CO | 2.1
CC(=O)NC[C@H]1[C@@H](c2ccc(-c3cccnc3)cc2)[C@H](CO)N1C(=O)C1CC1 | 0.075
CO[C@@H](CN(C)C(=O)Nc1ccc(Cl)cc1)[C@@H](C)CN(Cc1ccccc1Cl)[C@@H](C)CO | 0.88
CS(=O)(=O)N1CC(=O)N2[C@H](CO)[C@@H](c3ccc(C#Cc4cccc(F)c4)cc3)[C@@H]2C1 | 1.5
O=C(Cc1ccccc1)N1CC(=O)N2[C@H](C1)[C@H](c1ccc(-c3cccc(F)c3)cc1)[C@@H]2CO | 2.6
OC[C@@H]1[C@@H](c2ccc(-c3ccc(F)cc3)cc2)[C@H]2CN(Cc3cccnc3)CCCCN12 | 0.73
CN(C)C(=O)c1cccc(-c2ccc(C3[C@H]4CNC[C@@H]3N4CC3CCCCC3)cc2)c1 (stereo not given in full) | 4
O=C(C1CCCCC1)N1CC(=O)N2[C@H](C1)[C@@H](c1ccc(-c3cccnc3)cc1)[C@@H]2CO | -0.83
Cc1cccc(-c2ccc([C@H]3[C@@H](CO)N4C(=O)CN(C(=O)c5ccc6c(c5)OCO6)C[C@@H]34)cc2)c1 | -3.1*
N#C[C@H]1[C@H](c2ccccc2C2=CCCC2)[C@@H](CO)N1C(=O)CN1CCOCC1 | 0.54
O=C(c1ccncc1)N1CC(=O)N2[C@H](CO)[C@@H](c3ccc(-c4ccccc4)cc3)[C@H]2C1 | 2.8
O=S(=O)(Cc1ccccc1)N1CCCCN2[C@H](CO)[C@H](c3ccc(C#Cc4ccccc4)cc3)[C@H]2C1 | 4
O=C(Cc1ccccc1)N1CC(=O)N2[C@@H](CO)[C@H](c3ccc(C#CCc4ccccc4)cc3)[C@@H]2C1 | -1.3
N#C[C@@H]1[C@@H](c2ccc(C3=CCCC3)cc2)[C@H](CO)N1c1nc(-c2ccccc2)cs1 | 2.1
CN(C)CC(=O)N1CCCCN2[C@@H](CO)[C@@H](c3ccc(-c4ccccc4)cc3)[C@@H]2C1 | -0.78
OC[C@H]1[C@H](c2ccc(-c3ccccc3F)cc2)[C@H]2CN(Cc3ccncc3)CCCCN21 | -3.3*
O=C(Nc1ccc(F)cc1)N1CC(=O)N2[C@H](CO)[C@H](c3ccc(Br)cc3)[C@H]2C1 | 2.5
O=C(C[C@H]1CC[C@H]2NC[C@H](O)COC[C@@H]2O1)NCCN1CCCCC1 | 1.1
CCC(=O)N1CC(=O)N2[C@H](C1)[C@H](c1ccc(C3=CCCCC3)cc1)[C@@H]2CO | 0.35
COc1cccc(-c2ccc([C@H]3[C@@H](CO)N4C(=O)CN(C(=O)C5CCOCC5)C[C@H]34)cc2)c1 | -8.7*
O=C(Cc1cccnc1)N1CC(=O)N2[C@@H](CO)[C@H](c3ccc(/C=C/c4ccccc4)cc3)[C@@H]2C1 | -2.7
COc1ccc2c3c(n(C)c2c1)[C@@H](CO)N(CC1CC1)CC31CN(Cc2ccc(F)cc2)C1 | 0.41
CC(C)CC#Cc1ccc([C@H]2[C@@H](CO)N3CCCCN(C(=O)NC4CCCC4)C[C@@H]23)cc1 | -0.55
O=C(Cc1ccccc1)N1CC(=O)N2[C@H](CO)[C@@H](c3ccc(C#Cc4ccccc4)cc3)[C@H]2C1 | -1.8
COCC(=O)N1[C@H](C#N)[C@@H](c2ccc(-c3cccc(F)c3)cc2)[C@@H]1CO | -0.64
COc1ccc(-c2ccc([C@H]3[C@@H](C#N)N(C(=O)NC(C)C)[C@H]3CO)cc2)cc1 | -0.11
